D2 ag-1: Beta-Arrestin HTS for Positive Allosteric Modulators of the Human D2 Dopamine Receptor: Agonists. DiscoveRx PathHunter D2 beta-arrestin, luminescence, 90 min; 100% = 57 uM dopamine signal. activation, % (no concentration beside the values). 360,000 tested, 0.084% active; in the data active = activation above about 40%; inconclusive = between about 15% and that limit
Target sequence (P14416 whole entry, looked up): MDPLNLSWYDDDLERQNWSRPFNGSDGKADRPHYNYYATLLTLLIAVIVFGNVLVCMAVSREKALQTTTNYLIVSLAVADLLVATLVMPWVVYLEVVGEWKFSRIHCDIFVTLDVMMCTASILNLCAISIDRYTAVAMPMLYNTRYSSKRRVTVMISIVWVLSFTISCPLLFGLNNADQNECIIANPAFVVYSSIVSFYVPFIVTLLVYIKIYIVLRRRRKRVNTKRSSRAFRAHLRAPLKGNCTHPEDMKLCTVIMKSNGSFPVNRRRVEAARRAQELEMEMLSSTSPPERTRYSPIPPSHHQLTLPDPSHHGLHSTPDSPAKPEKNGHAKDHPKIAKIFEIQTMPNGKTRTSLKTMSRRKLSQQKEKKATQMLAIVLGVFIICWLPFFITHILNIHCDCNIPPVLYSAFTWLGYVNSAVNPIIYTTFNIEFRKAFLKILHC
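Agonist mode: compounds alone added to overnight-plated D2 PathHunter cells for 90 min at 37 C, with 57 uM final dopamine (EC100) defining full response. Beta-arrestin recruitment detected by chemiluminescent reagent, read after 1 h at ambient temperature.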
D2 PAM-1: HTS Assay for Positive Allosteric Modulators of the Human D2 Dopamine Receptor: Primary Screen for Potentiators; D(2) dopamine receptor (Homo sapiens), P14416; HEK293 T-REx D2, calcium flux, EC20 dopamine potentiation; potentiation, % at 10 µM; 340,000 tested, 0.34% active;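 active = potentiation over 3 SD above the plate norm, cut at about 30% in these data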
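Tetracycline-induced HEK293 T-REx cells force-coupled to calcium signalling expressed D2; compounds were pin-added after a 10 s baseline, read kinetically 180 s, then an EC20 dopamine challenge followed with a further 180 s calcium read.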
Anesthetic bind: qHTS Assay for Identification of Novel General Anesthetics; 350,000 tested, 0.074% active; Potency, µM (titrated, usually from 77.5 µM), most hits filed as inhibitors; Ferritin light chain (Equus caballus), P02791; apoferritin/1-aminoanthracene competitive binding, fluorescence; AID 485281, 2010; active = well fitted inhibition curve with a large enough effect; inconclusive = small, poorly fitted or top-dose-only effect; inactive = no such curve, though single readings can be large or run the other way; also: nearly all actives have a fitted effect of over 20% in size
Target sequence (P02791 2-175 limits assumed): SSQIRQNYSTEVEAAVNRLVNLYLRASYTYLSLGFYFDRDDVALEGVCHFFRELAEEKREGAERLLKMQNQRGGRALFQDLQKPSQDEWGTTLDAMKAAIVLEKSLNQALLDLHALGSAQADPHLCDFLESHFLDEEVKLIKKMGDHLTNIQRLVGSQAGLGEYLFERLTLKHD
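10 uM apoferritin + 50% sat. 1-AMA, PBS; cpd 10 min RT; Ex380/Em535 endpoint; normalized to free probe vs complex; 4-param Hill fit; propofol titration as pos. ctrl.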
D2 PAM-2: Beta-Arrestin HTS for Positive Allosteric Modulators of the Human D2 Dopamine Receptor: Potentiators | DiscoveRx D2 beta-arrestin cells, luminescence, 90 min; 100% = 57 uM dopamine signal | potentiation, % (no concentration beside the values) | 360,000 tested, 0.23% active; in the data active = potentiation above about 50%; inconclusive = mostly about 30% to 49%
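D2 cells co-treated with compound plus 50 nM dopamine (EC20) for 90 min at 37 deg C to detect potentiation. Beta-arrestin recruitment was read as enzyme-fragment luminescence after 1 h at ambient temperature. Full response was set by 57 uM dopamine.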
D2 antagonist: HTS Assay for Allosteric Antagonists of the Human D2 Dopamine Receptor: Primary Screen for Antagonists. D(2) dopamine receptor (Homo sapiens), P14416. HEK293 TREx D2 cells, calcium flux, dopamine EC80. inhibition, % at 10 µM. 340,000 tested, 2% active; in the data active = inhibition above about 30%; inactive = below that, where a call was filed
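Cells plated overnight at 30 C with tetracycline; no-wash calcium dye, 30–90 min RT; 10 s baseline; compound pinned; 180 s read; EC80 dopamine added; another 180 s read.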
D2 ag-2: HTS Assay for Allosteric Agonists of the Human D2 Dopamine Receptor: Primary Screen for Agonists. D(2) dopamine receptor (Homo sapiens), P14416. HEK293 T-REx D2 cells, calcium flux agonist mode. activation, % at 2 µM. 340,000 tested, 0.53% active;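 active = activation over 3 SD above normal in the single-dose calcium agonist read, cut at about 30% in these data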
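Agonism scored from kinetic calcium signal (1 read/sec, 180 s) following compound pin transfer, after a 10 s baseline. Cells: HEK293 Trex line expressing inducible D2 receptor coupled to calcium, dye-loaded after overnight culture at 30 C.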
Large screens that a line does not name were inactive. Sampled rows, rich in hits. Any-hit rate of the full collection: about 2.5%.

COCCN(CCOC)C(=S)Nc1cc(S(=O)(=O)N(C)C)ccc1C	none
CC(=O)c1cccc(NC(=S)N2CCC(Cc3ccccc3)CC2)c1	Anesthetic bind inconclusive
CCCOc1ccc(C(=O)NNC(=S)NC(C)=O)cc1	none (no result: D2 antagonist, D2 ag-2)
Cc1cc(-c2nnc(SCC(=O)N3C(C)CCCC3C)o2)no1 (configuration not stated)	none
COC(=O)Cc1csc(NC(=O)CSc2nnc3ccccn23)n1	none
CC1CCN(C(=O)c2[nH]cnc2C(=O)Nc2ccccc2)CC1	none (no result: D2 PAM-1, Anesthetic bind, D2 antagonist, D2 ag-2)
O=C(COC(=O)/C=C/c1cccc([N+](=O)[O-])c1)Nc1ccc(Cl)cn1	D2 antagonist 39.3 (no result: Anesthetic bind)
Cc1cccc(-n2nc([N+](=O)[O-])c(=NCc3cccnc3)n2O)c1	D2 ag-1 inconclusive, D2 PAM-2 68.4
CN(C)S(=O)(=O)n1cnc([C@H]2c3c(ncn3Cc3ccccc3)C[C@H]3COC(=O)[C@@H]32)c1	none (no result: Anesthetic bind)
Cc1ccc(C)c(N2CCN(CCCNC(=O)Cn3cc4c(n3)CCC(C)C4)CC2)c1 (configuration not stated)	none
CC(=O)Nc1ccc(S(=O)(=O)c2ccc([N+](=O)[O-])cc2)cc1	D2 ag-1 53
CCn1cc([N+](=O)[O-])c(C(=O)NCc2ccc3c(c2)OCO3)n1	none
CCOC(=O)N1CCC(NC(=O)Cn2nc(-c3ccccc3)ccc2=O)CC1	none
CCOc1ccc(NS(=O)(=O)c2cc(NC(=O)CCS(=O)(=O)c3ccc(C)cc3)ccc2OC)cc1	D2 antagonist 32.9
Cc1onc(-c2ccccc2Cl)c1C(=O)O/N=C(\N)c1ccccc1	D2 ag-1 43, D2 PAM-2 inconclusive
Cc1cccc(NC(=O)CSCC(=O)NCc2cccc(C(F)(F)F)c2)c1	none
Cc1cccnc1NC(=O)c1ccc(Cl)c(S(=O)(=O)N2CCCCCC2)c1	Anesthetic bind inconclusive, D2 antagonist 56.1
CC1CC(=O)Nc2ccccc2N1C(=O)COc1cc(Cl)ccc1Cl (configuration not stated)	D2 antagonist 30 (no result: Anesthetic bind)
CNC(=O)CSc1nnnn1-c1cc(C)ccc1C	D2 PAM-1 46
COc1cc(N=c2c([N+](=O)[O-])nn(-c3ccc4c(c3)OCCO4)n2O)cc(OC)c1	D2 PAM-2 68
COc1ccc(NC(=O)CN2CCN(c3nc(-c4ccc(F)cc4)cs3)CC2)c(OC)c1	none
COc1ccc(C(NC(=O)CNC(C)=O)C(=O)Nc2ccc(C(C)C)cc2)cc1 (configuration not stated)	D2 antagonist 37
CC1CCCCN1C(=O)Cn1nnc(-c2cccnc2)n1 (configuration not stated)	D2 antagonist 31.9
CN(CC(=O)Nc1cc(S(=O)(=O)N2CCCC2)ccc1Cl)Cc1ccc2c(c1)OCO2	D2 antagonist 31.7 (no result: Anesthetic bind)
CC1CCCN(CC(O)COC(c2ccccc2)c2ccccc2)C1 (configuration not stated)	D2 antagonist 50
N/C(=N\OC(=O)c1ccc([N+](=O)[O-])cc1)c1ccc(Br)cc1	none
CCOc1ccc(C(=O)O)cc1OC	none (no result: D2 PAM-1, D2 antagonist, D2 ag-2)
COc1ccc2[nH]c3nc(SCC(=O)Nc4ccc5c(c4)OCO5)nnc3c2c1	none
COc1ccc(C/C(C)=N/NC(=S)Nc2ccccc2F)cc1	none
O=C(c1cc(Sc2cccc(Cl)c2)nc2ccccc12)N1CCN(c2ccccn2)CC1	none
COc1cc(C(=O)Nc2c(C(=O)O)[nH]c3ccc(C)cc23)cc(OC)c1OC	D2 antagonist 34.3
C=CCNC(=S)NNC(=O)c1cccn(Cc2ccc(Cl)cc2)c1=O	none
CCOC(=O)c1ccc(NC(=O)c2nc[nH]c2C(=O)N2CCc3ccccc3C2)cc1	none
O=C(NNC(=O)c1cccs1)c1ccc([N+](=O)[O-])cc1	D2 antagonist 61
COc1cc(/C=C/C(=O)c2ccc3c(c2)OCO3)cc(Cl)c1O	D2 antagonist 35, D2 ag-2 78
COC(=O)c1[nH]c2ccc(Br)cc2c1NC(=O)CN1CCN(C2CCCCC2)CC1	none
COc1ccc(S(=O)(=O)N(CC(=O)NCc2ccccc2)c2ccc(C)cc2)cc1OC	none (no result: D2 ag-1, D2 PAM-2, D2 antagonist)
CCN(CC(=O)Nc1c(F)cccc1F)C(=O)c1ccc(N2CCCC2)c([N+](=O)[O-])c1	D2 antagonist 31.1 (no result: Anesthetic bind)
Cc1ccc(N2C(=O)CS(=O)(=O)C23C(=O)N(C)c2ccccc23)cc1F (configuration not stated)	none (no result: D2 ag-1, D2 PAM-2, D2 antagonist, D2 ag-2)
N#CCCSc1ncnc2c1oc1ccccc12	Anesthetic bind inconclusive, D2 antagonist 36
OC(COc1ccccc1)CN1CCC(Cc2ccccc2)CC1 (configuration not stated)	D2 antagonist 74
CC1=CC2=NC(=O)/C(=C\c3cc(C)n(-c4cccc(Cl)c4)c3C)C(=N)N2O1	none
COc1ccc(C(=O)c2ccc(CC(=O)O)s2)cc1	none
COc1ccc(Nc2nnc(SC(C(=O)Nc3cc(C)ccc3C)c3ccccc3)s2)cc1 (configuration not stated)	none
COc1cc(/C=C2\CC/C(=C\c3cc(OC)c(O)c(OC)c3)C2=O)cc(OC)c1O	none
CCN1CCN(c2ccc([N+](=O)[O-])c(Sc3nc4ccccc4[nH]3)c2)CC1	D2 antagonist 87
Cc1ccc(S(=O)(=O)N2CCCCC2)cc1C(=O)NC1CCCCC1	D2 PAM-1 41.6
O=C(COc1ccc(Br)cc1Cl)NC1CCN(Cc2ccccc2)CC1	D2 antagonist 67
CCOC(=O)C1=C(COC(=O)c2cccc(N(C)C)c2)NC(=O)NC1C (configuration not stated)	none (no result: Anesthetic bind)
C/C(=N\NC(=O)CN(c1ccccc1)S(C)(=O)=O)c1ccccc1O	D2 antagonist 43.9
NC(=S)N/N=C/c1ccc2ccccc2c1	D2 antagonist 48
O=C(c1ccc(Br)o1)N(c1ccc(Br)cc1)C1C=CS(=O)(=O)C1 (configuration not stated)	none
COc1ccccc1NC(=O)CSc1nnc(COc2ccccc2OC)n1C	none

Screening data (PubChem)
